Results filed as inconclusive are left out. Values without a mark were called inactive. Activity calls are given as the source filed them. Calls come from the whole dose curve; as a rule, active = well fitted cell-killing curve with a large enough effect; inconclusive = small, poorly fitted or top-dose-only effect, or effect the other way; inactive = no such curve, though single readings can be large or run the other way.
Potency is the fitted concentration of half-maximal effect.

The assay in a line: Quantitative highthroughput screen to assess conditional lethalithy of SEM cells grown in Human Plasma-Like Medium with dialyzed fetal bovine serum (HPLM+ds) (AID 1963882). Note: nearly all actives have a fitted effect of over 35% in size. The settings on record: SEM B-ALL cells in HPLM+ds, CellTiter-Glo viability, 48 h; series mostly up to 45.8 µM; viability: at the top concentration. An excerpt:
Assay Provider: Jason Cantor Ph.D.
Department of Biochemistry
University of Wisconsin-Madison, Madison, WI, USA
Chemical screening studies have identified drug sensitivities across hundreds of cancer cell lines but most putative therapeutics fail to translate. Discovery and development of drug candidates in models that more accurately reflect nutrient levels in human blood is a major challenge. Here we performed high-throughput screens in conventional versus Human Plasma-Like Medium (HPLM) to identify compounds that were "missed" when screening using the artificial culture condition. Sets of conditional anticancer compounds spanned phases of clinical development and included non-oncology drugs were assessed. […] We also traced conditional phenotypes for several chemotherapeutics to availability of HPLM-specific metabolites and confirmed others for compounds whose reported targets are encoded by nonessential genes. Our findings establish generalizable strategies for exploiting conditional lethality in HPLM to reveal therapeutic candidates and mechanisms of action in cancer cells.
Described herein are the results of each viability screens against three cell lines: NOMO1 (an acute myeloid leukemia cell line); P12-Ichikawa (a T-cell acute lymphoblastic leukemia); and SEM (a B-cell ALL). Each assay was screened using 3 different cell culture media: homemade human plasma-Like medium with 10% dialyzed fetal bovine serum (HPLM+ds); RPMI1640 with 10% untreated FBS and 5mM glucose (RPMI+s); and RPMI1640 with 10% dialyzed fetal bovine serum and 5 mM glucose (RPMI+ds).
PROTOCOL TABLE (as described by Inglese J, Shamu CE and Guy RK. 2007)
SEQUENCE No. (e.g., 1, 2, 3, etc.); […] (e.g., Cells, Incubation, Reagent, etc.); VALUE and DESCRIPTION.
1; Cells; 5 uL; white, solid bottom 1536-well Greiner assay plate.
2; Compounds; 23 nL; Kalypsis pin tool (Wako USA) equipped with a 1536-well pin head to transfer to the assay plates.
3; Incubation; 48 hours; 37C incubation.
4; Reagent; 3 uL; CellTiter Glo (Promega).
5; Incubation; 5 min, room temperature
6; Detection; Luminescence, Viewlux PerkinElmer.
NOTES (numbers refer to Sequence numbers above)
1. Briefly, 5 ul of cell reagent was dispensed using a Multidrop Combi Dispenser. The NOMO1 and SEM cells were plated at 500 cells/well and the P12-Ichikawa line at 1000 cells/well.
2. After seeding the cells, 23 nL of MIPE 4.1 library compounds (in DMSO) were added to each plate using a Kalypsys 1536 Pintool dispenser. Bortezomib at final concentration of […] and DMSO were added to each plate as positive and negative controls respectively. For each screen, MIPE 4.1 compounds were added over an eleven-point concentration range […] in 3-fold dilutions.
3. Each plate was covered with a stainless steel gasketed lid to prevent evaporation and incubated for 48 hour at 37C, 95% relative humidity, and 5% CO2.
4-5. Three microliter CellTilter-GloTM luminescent substrate mix (Promega) reagent was added to the assay plate and incubated at room temperature for 5 min.
6. The luminescence signal was measured using a ViewLux (PerkinElmer) multiplate reader with a 2 second exposure time per plate. Data for each compound were normalized as percent viability such that measurements for DMSO and the empty well controls in each plate were defined as 100% and 0%, respectively.
As to `CNC(=O)c1cccc(-c2ccc3c(N4CCOC[C@H]4C)nc(N4CCOC[C@H]4C)nc3n2)c1`, the Potency is 264 nM (active).

Take `CN(NC(=O)CC(=O)NN(C)C(=S)c1ccccc1)C(=S)c1ccccc1`: the Potency is 37.1 nM (active).

Take `CNC1[C@H](O)C(O[C@@H]2C(O)C(O[C@H]3O[C@H]([C@@H](C)NC)CC[C@H]3N)[C@@H](N)C[C@H]2N)OC[C@]1(C)O` (stereo not given in full): the “viability” value is 96.2%.

On to `Fc1ccc(Cl)cc1-c1nc(Nc2ccncc2)c2nccnc2n1`, for which the “viability” value is 124%.

`C[C@H]1[C@@H](OC(=O)CCC(=O)O)O[C@@H]2O[C@@]3(C)CC[C@@H]4[C@H](C)CC[C@@H]1[C@@]24OO3`: the Potency was 4690 nM (active).

In the case of `COc1cc2ncnc(-n3nc(-c4ccccn4)nc3N)c2cc1OC`, the Potency is 5260 nM (active).

`C=CCNc1c(O)cc2c(O)c1C[C@@H](C)C[C@H](OC)[C@@H](O)[C@@H](C)C=C(C)[C@H](OC(N)=O)[C@@H](OC)C=CC=C(C)C(=O)N2`: the Potency was 1660 nM (active).

In the case of `O=C(O)CCC=CCC[C@@H]1[C@H](N2CCCCC2)[C@@H](O)C[C@@H]1OCc1ccc(-c2ccccc2)cc1`, the “viability” value was 106%.

Take `C=CC(=O)Nc1cc2c(Nc3ccc(F)c(Cl)c3)ncnc2cc1C#CC(C)(C)N1CCN(C)CC1`: the Potency is 2960 nM (active).

As for `NC(=O)Nc1cc(-c2ccc(CN3CCOCC3)cc2)sc1C(N)=O`, the Potency is 132 nM (active).

As for `COc1cc(O)c2c(c1)C(=O)c1cc(C)cc(O)c1C2=O`, the Potency is 6450 nM (active).

Take `CCNc1cc(NC2CCC(O)CC2)nc(Nc2ccc3c(ccn3Cc3ccccc3)c2)n1` (stereo not given): the “viability” value was 84%.

On to `Cc1cc(C(=O)NOCCO)c(Nc2ccc(I)cc2F)n(C)c1=O`, for which the Potency is 66.2 nM (active).

As for `CC(=O)O[C@]1(C(C)=O)CC[C@H]2[C@@H]3C=C(Cl)C4=CC(=O)[C@@H]5C[C@H]5[C@]4(C)[C@@H]3CC[C@@]21C`, the “viability” value was 101%.

Consider `CC1=C(CO)C(=O)O[C@@H]([C@@H](C)[C@H]2CC[C@H]3[C@@H]4C[C@H]5O[C@]56[C@@H](O)C=CC(=O)[C@]6(C)[C@@H]4CC[C@]23C)C1`, for which the Potency was 235 nM (active).

In the case of `O=c1c(-c2ccc(O)cc2)coc2cc(OC3O[C@H](CO)[C@H](O)[C@H](O)[C@H]3O)cc(O)c12` (stereo not given in full), the “viability” value was 89.9%.

In the case of `CC(=O)[C@]1(O)Cc2c(O)c3c(c(O)c2[C@@H](O[C@H]2C[C@H](N)[C@@H](O)[C@H](C)O2)C1)C(=O)c1ccccc1C3=O`, the Potency was 1050 nM (active).

As for `COc1c(N2CCNC(C)C2)c(F)cc2c(=O)c(C(=O)O)cn(C3CC3)c12` (stereo not given), the Potency was 743 nM (active).

Turning to `COc1cccc(N(C)C(=S)Oc2ccc3c(c2)CCCC3)n1`, the “viability” value is 70.1%.

Consider `CC(=O)N[C@@H]1[C@H](O[C@@H]2c3ccc(c(Cl)c3)Oc3cc4cc(c3O[C@H]3O[C@H](CO)[C@@H](O)[C@H](O)[C@H]3NC(=O)CCCCCCCC(C)C)Oc3ccc(cc3Cl)C[C@H]3NC(=O)[C@H](N)c5ccc(O)c(c5)Oc5cc(O)cc(c5)[C@H](NC3=O)C(=O)N[C@H]4C(=O)N[C@H]3C(=O)N[C@@H]2C(=O)N[C@@H](C(=O)O)c2cc(O)cc(O[C@H]4O[C@H](CO)[C@@H](O)[C@H](O)[C@H]4O)c2-c2cc3ccc2O)O[C@H](CO)[C@@H](O)[C@@H]1O`, for which the “viability” value is 99.1%.

For the molecule `Cc1cc(Nc2cc(CN3CCOCC3)c3nc(C)c(Cc4ccc(Cl)cc4F)n3n2)n[nH]1`, the Potency was 1660 nM (active).

In the case of `O=c1c(O)c(-c2cc(O)c(O)c(O)c2)oc2cc(O)cc(O)c12`, the “viability” value is 107%.

On to `CC1(C)O[C@H]2CC(=O)OC[C@]23[C@H]2CC[C@@]4(C)[C@H](c5ccoc5)OC(=O)[C@H]5O[C@]54[C@]2(C)C(=O)C[C@@H]13`, for which the “viability” value is 98.2%.

In the case of `O=C1NC(=O)C(=Cc2ccc3c(c2)OC(F)(F)O3)S1`, the “viability” value was 79.3%.

Regarding `CCN(CC)CCCCNc1ncc2cc(-c3cc(OC)cc(OC)c3)c(NC(=O)NC(C)(C)C)nc2n1`, the Potency was 14800 nM (active).

Regarding `Cc1cn([C@H]2C=C[C@@H](CO)O2)c(=O)[nH]c1=O`, the “viability” value was 87.3% [at 92.2 µM].

`O=C(Nc1ccccc1)Nc1ccc(-c2ccc(C(=O)[C@H]3CCC[C@H]3C(=O)O)cc2)cc1`: the “viability” value is 108%.

Consider `CC=C(C(=CC)c1ccc(O)cc1)c1ccc(O)cc1`, for which the “viability” value is 72.5%.

`O=C1NC(=O)C(=Cc2ccc3nccnc3c2)S1`: the “viability” value is 99.3% [at 23.2 µM].

Regarding `c1ccc(-c2oc3ncnc(NC[C@@H]4CCCO4)c3c2-c2ccccc2)cc1`, the “viability” value was 72.8%.

For the molecule `CC(C)Nc1cc(-c2c[nH]c(C(=O)N[C@H](CO)c3cccc(Cl)c3)c2)c(Cl)cn1`, the Potency is 20900 nM (active).

`Cc1cn([C@H]2C[C@H](N=[N+]=[N-])[C@@H](CO)O2)c(=O)[nH]c1=O`: the “viability” value was 88.8%.

As for `O=C1c2c(O)cccc2[C@@H]([C@@H]2O[C@H](CO)[C@@H](O)[C@H](O)[C@H]2O)c2cc(CO)cc(O)c21`, the “viability” value is 99%.

Turning to `C=C(c1ccc(C(=O)O)cc1)c1cc2c(cc1C)C(C)(C)CCC2(C)C`, the “viability” value was 86.7%.

In the case of `CS[C@H]1SC[C@@H]2C(=O)N(C)[C@H](C(C)C)C(=O)OC[C@H](NC(=O)c3cnc4ccccc4n3)C(=O)N[C@H](C)C(=O)N(C)[C@@H]1C(=O)N(C)[C@H](C(C)C)C(=O)OC[C@H](NC(=O)c1cnc3ccccc3n1)C(=O)N[C@H](C)C(=O)N2C`, the Potency is 3.7 nM (active).

With `O=C(C=CC=Cc1ccc2c(c1)OCO2)N1CCCCC1`, the “viability” value was 71.6%.

For the molecule `O=C(NC(Cc1cc(=O)[nH]c2ccccc12)C(=O)O)c1ccc(Cl)cc1` (stereo not given), the “viability” value is 103%.

Take `COc1nc(-c2ccc3c(c2)OCO3)n(-c2ccc(NC(=O)CSc3ccccc3)cc2)n1`: the “viability” value was 101%.

For the molecule `CN1CC[C@@H](c2c(O)cc(O)c3c(=O)cc(-c4ccccc4Cl)oc23)[C@@H](O)C1`, the Potency is 372 nM (active).

`CC(=O)Oc1ccccc1C(=O)O`: the “viability” value is 100%.

Values taken from PubChem BioAssay (NCATS).
